Rv3671c inh – Rv3671c serine protease inhibitors, primary screen, biochemical, fluorescence polarization, M. tuberculosis H37Rv; inhibition, % at 5.96 µM; P9WHR9; hit rate 0.048% among 320,000; in the data active means inhibition above about 38%;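 further: extracellular domain of Rv3671c used as enzyme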
Mtb UGM inh – M. tuberculosis UGM enzyme inhibitors, primary screen, biochemical, fluorescence polarization, single point; hit rate 0.06% among 320,000; inhibition, % at 10 µM; UDP-galactopyranose mutase (Mycobacterium tuberculosis (strain ATCC 25618 / H37Rv)), …; purified UGM, fluorescence polarization probe displacement; AID 504406, 2011; in the data active means inhibition above about 10%, passing the limit was not always enough
GDH-TPI counter – GDH-TPI coupling enzyme inhibitors, primary screen, artefact control for M. tuberculosis FBA inhibitor project, biochemical, absorbance, full deck. GDH-TPI coupled enzyme counterscreen, NADH absorbance. inhibition, % at 4.8 µM. hit rate 1.2% among 360,000; in the data active means inhibition above about 30%
Mtb hypoxia inh – PubChem AID 1159583. M. tuberculosis hypoxia-regulated fluorescent reporter, fluorescence. fluorescence inhibition, % (concentration not given with the values). hit rate 0.1% among 300,000; in the data active means fluorescence inhibition mostly above about 23%, no sharp cut-off; inactive means mostly below about 17%
FadD28 binding – inhibitors of FadD28 bisubstrate probe binding, primary screen, biochemical, fluorescence polarization, single point; inhibition, % at 12.5 µM; hit rate 0.22% among 360,000; in the data active means inhibition above about 8.5%, passing the limit was not always enough
Mtb FBA inh – Mtb FBA enzyme inhibitors, primary screen, biochemical, fluorescence, strain H37Rv. purified M. tuberculosis FBA, fluorescence read-out. Fructose-bisphosphate aldolase (Mycobacterium tuberculosis (strain ATCC 25618 / H37Rv)), …. hit rate 2.3% among 360,000. inhibition, % at 1 µM; in the data active means inhibition above about 27%
Target sequence (P9WQA3 whole entry, looked up): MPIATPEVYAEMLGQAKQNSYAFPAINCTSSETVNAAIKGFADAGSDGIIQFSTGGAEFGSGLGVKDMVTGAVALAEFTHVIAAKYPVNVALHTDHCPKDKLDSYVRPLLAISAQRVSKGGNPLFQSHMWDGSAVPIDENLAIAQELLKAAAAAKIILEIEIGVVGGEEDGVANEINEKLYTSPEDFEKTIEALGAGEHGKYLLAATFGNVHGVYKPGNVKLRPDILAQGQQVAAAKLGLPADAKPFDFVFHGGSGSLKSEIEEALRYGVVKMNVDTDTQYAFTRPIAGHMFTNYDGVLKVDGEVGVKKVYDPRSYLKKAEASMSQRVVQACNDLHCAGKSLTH
Numbers stand for hits; . = inactive; / = not tested or not shown; + = active, no number. An excerpt weighted towards active compounds, which were near 3.5% of everything screened.

SMILES	Rv3671c inh	Mtb UGM inh	GDH-TPI counter	Mtb hypoxia inh	FadD28 binding	Mtb FBA inh
CCCn1c2ccccc2c2nnc(SCC(=O)OC)nc21	.	.	.	.	.	.
CC(=NOCC(=O)NC12CC3CC(CC(C3)C1)C2)c1cc2ccccc2o1	/	/	/	.	/	/
CCN(CC)c1ccc2c(-c3ccc(S(=O)(=O)O)cc3S(=O)(=O)[O-])c3ccc(=[N+](CC)CC)cc-3oc2c1	+	92.7	.	39.0	135.4	.
C=CCn1c(=O)c2c(nc(-c3ccc(S(=O)(=O)O)cc3)n2C)n(C)c1=O	.	.	.	.	.	+
COc1ccc(C2C=C(C)Nc3nc(SC)nn32)cc1 (stereo not given)	.	.	.	.	.	149
CCc1ccc(/C=N/Nc2ncnc3nc[nH]c23)cc1	.	.	71	/	.	.
O=C(CNC(=O)c1ccncc1)N/N=C/c1ccc(O)cc1O	.	.	39.0	/	.	.
CC(=O)OCC1OC(CC=NOC(C)c2cn(C(CO)Cc3ccccc3)nn2)C=CC1OC(C)=O (stereo not given)	/	/	/	.	/	/
CCc1c(C)c2ccc(O)c(CN3CCCC3)c2oc1=O	/	.	34	.	/	/
COc1ccc(OC)c(C=NNC(=O)c2cccc3ccccc23)c1	/	/	/	.	/	/
CCc1cc(=O)oc2c(CN3CCN(C)CC3)c(O)c(Cl)cc12	.	.	44	.	.	+
CCOC(=O)Nc1ccc([N+](=O)[O-])cc1OC	.	.	.	.	.	.
COc1ccc(Cn2c(=N)c(C(=O)NC3CCCCC3)cc3c(=O)n4ccccc4nc32)cc1	.	.	.	/	.	.
CN(C)C=Nc1c(C#N)cnn1-c1ncnc2sc(-c3ccccc3)cc12	/	/	/	.	/	/
O=C(NCc1ccccc1)C1=CC(c2ccc3c(c2)OCO3)CC(OCc2ccc(CO)cc2)O1 (stereo not given)	/	/	/	.	/	/
O=C(Nc1ccc2c(c1)OCO2)C1Cc2c(-c3cccnc3)ccnc2O1 (stereo not given)	/	/	.	/	.	.
CCc1[nH]nc(C(=O)N2CCCC(C(=O)c3cccc(OC(C)C)c3)C2)c1C (stereo not given)	.	.	.	.	.	164
CCOc1cccc(C2C(C(=O)c3ccc(C)o3)=C(O)C(=O)N2Cc2ccncc2)c1 (stereo not given)	.	.	.	.	.	.
COc1ccc(Cn2c(N)c(C#N)c3nc4ccccc4nc32)cc1OC	.	.	.	/	.	.
Cc1nn(-c2ccccc2)c2sc(C(=O)N(CC(=O)NC3CCCC3)Cc3ccco3)cc12	/	/	.	/	.	.
Nc1c(S(=O)(=O)c2ccccc2)c2nc3ccccc3nc2n1Cc1ccco1	.	.	46	.	.	101
CCOC(=O)c1cn2nc(Oc3cccc(C(F)(F)F)c3)ccc2n1	.	.	.	.	.	66
Cc1ccc(OCC(=O)N/N=C/C=C/c2ccco2)c(Br)c1	/	/	34	/	.	.
Cc1ccc(C(=O)NN=Cc2cc3c(cc2Br)OCO3)s1	/	/	/	.	/	/
CCn1c(=S)sc2c(=O)n(-c3ccccc3)c(SCC(=O)NCc3ccco3)nc21	.	.	38	.	.	.
SMILES	Rv3671c inh	Mtb UGM inh	GDH-TPI counter	Mtb hypoxia inh	FadD28 binding	Mtb FBA inh
COC(=O)C1=C(C)NC(=O)CC1c1cccc(Cl)c1Cl (stereo not given)	.	.	.	.	.	.
CC1(C)Cc2nc(NCCCO)c(C#N)cc2CO1	.	.	.	.	.	112.2
N#C/C(=C/c1ccc(-c2ccc(S(N)(=O)=O)cc2)o1)C(=O)Nc1ccccc1	.	.	.	.	.	.
NC(=S)N/N=C/c1ccc(/C=N/NC(N)=S)cc1	.	.	111	/	.	.
O=C1c2ccccc2C(=O)N1c1ncccn1	.	.	.	.	.	.
CCN1C(=O)C2C(c3ccc(-c4ccc(Cl)c(Cl)c4)c(OC)c3)N3CCCC[C@@]3(C(=O)OC)C2C1=O (stereo not given in full)	/	/	/	.	/	/
CCc1c(C)c2cc(Cl)c(O)c(CN3CCCCC3)c2oc1=O	.	.	.	.	.	+
CC(=O)C1=C(O)C(=O)N(CCO)C1c1ccccc1 (stereo not given)	.	.	47	.	.	.
O=[N+]([O-])c1ccc2sc(SCc3nc4ccccn4c3Br)nc2c1	.	.	/	.	/	/
O=C(N/N=C\C=C\c1ccc2c(c1)OCO2)c1cccnc1	.	.	54	/	.	.
COC(=O)c1ccc(COc2ccc(/C=N/Nc3cccc(C(=O)O)c3)cc2)cc1	.	.	.	/	11	.
CCOCCCNC(=O)/C(C#N)=C/c1ccc(-c2ccc(S(=O)(=O)N3CCOCC3)cc2)o1	.	.	.	.	.	.
COc1ccc2c(c1)c(C(=O)NN=Cc1ccccc1Cl)c(C)n2C	/	/	/	.	/	/
CCOCCCNC(=O)/C(C#N)=C/c1ccc([N+](=O)[O-])o1	.	.	46	.	.	.
O=C(Nc1cccc(-c2nc3ccccc3s2)c1)c1ccc2c(c1)OCO2	.	.	.	.	.	.
COc1ccc(/C=N/NC(=O)c2ccco2)cc1OCc1ccccc1	.	.	39.5	/	.	.
Cc1cc(O)c2c(c1)C(=O)C13C(=C2O)C(=O)[C@H]2[C@@H](O)[C@@H]1[C@H]1[C@H](O)[C@@H]3C(=O)C3=C(O)c4c(O)cc(C)cc4C(=O)C312 (stereo not given in full)	.	.	38	/	.	.
CC(NC(=O)c1nc[nH]c1C(=O)NC(C)C(=O)OC(C)(C)C)C(=O)OCc1ccccc1 (stereo not given)	/	/	/	.	/	/
COc1ccc(-c2nnc(SCC(=O)N3CCCC3)o2)cc1	.	.	.	.	/	.
CCc1ccc2[nH]c(O)c(N=NC3=NC(=O)CS3)c2c1	.	.	.	.	.	.
O=C(N/N=C\c1ccc2c(c1)OCO2)c1ccco1	.	.	43	/	.	.
O=C(Nc1nc2cc3c(cc2s1)OCCO3)c1cccs1	.	.	38	.	.	.
Cc1cc(C(F)(F)F)c(C#N)c(=O)[nH]1	.	.	.	/	.	137
O=S(=O)(N/N=C\C=C\c1ccccc1)c1ccccc1	.	.	31	/	.	.
COc1cc(N2Cc3ccccc3C2)ccc1C=O	.	.	34	.	.	.
SMILES	Rv3671c inh	Mtb UGM inh	GDH-TPI counter	Mtb hypoxia inh	FadD28 binding	Mtb FBA inh
COC(=O)C1=C(c2ccc(-c3ccccc3)c(F)c2)CC2CCC1N2C(=O)NCc1ccco1 (stereo not given)	/	/	/	.	/	/
Cc1ccc(NC(=O)Cn2c(=O)c(C)nc3ccccc32)cc1	.	.	.	.	.	.
CCN(CC)S(=O)(=O)c1ccc(N=Cc2c(C)c(C#N)c(=O)n(C)c2O)cc1	.	.	37.8	.	.	.
COc1ccc(-c2nc3n(c(=O)c2C#N)CCS3)cc1OC	.	.	.	.	.	.
COc1cc(OC)cc(-c2nnc(SCC(=O)N3CCCC3)o2)c1	.	.	.	/	.	118
O=C(NN=Cc1ccc2c(c1)OCO2)c1ccccc1	/	/	38	.	.	.
